Results published in PubChem BioAssay.
Unmarked numbers belong to inactive results. Active and inactive are the calls of the source.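 The calls were made as follows: active = thallium flux through the channel raised or lowered by more than 3 SD from vehicle-only wells, actives on both sides; inactive = the rest.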

The compounds below were run on F380Y/beta1 (assay: modulators of BK channel variants, profiling panel, selectivity assay, cell-based, U2OS BacMam, thallium flux, beta subunits (AID 1259406;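 also: initial slope of Thallos dye fluorescence rise after thallium is added; log ratio against the mean of 0.3% DMSO vehicle wells on the same plate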)). Conditions: at 30 µM.

Row | SMILES | log fold change Tl+ flux
1 | CNCCC(Oc1ccc(C(F)(F)F)cc1)c1ccccc1 (stereo not drawn) | 0.157 (active)
2 | COc1ccc(/C=C/C(=O)Nc2ccccc2C(=O)O)cc1OC | -0.00383
3 | COC(=O)[C@H](c1ccccc1Cl)N1CCc2sccc2C1 | 0.0174
4 | CC(C)NCC(O)COc1cccc2ccccc12 (stereo not drawn) | -0.00888
5 | O=[N+]([O-])c1cccc2cn[nH]c12 | 0.0616
6 | CS(=O)(=O)c1ccc(C2=C(c3ccccc3)C(=O)OC2)cc1 | 0.00163
7 | Cc1occc(=O)c1O | 0.0152
8 | CN(C)c1nc(N(C)C)nc(N(C)C)n1 | 0.0385
9 | COc1ccc(-c2cc(=O)c3c(OC)c(OC)c(OC)c(OC)c3o2)cc1OC | 0.0362
10 | C[N+]1(C)CCCC(OC(=O)C(O)(c2ccccc2)c2ccccc2)C1 (stereo not drawn) | -0.0251
11 | CC1=C(/C=C/C(C)=C/C=C/C(C)=C\C(=O)O)C(C)(C)CCC1 | -0.0325
12 | CCc1ccc(CCOc2ccc(CC3SC(=O)NC3=O)cc2)nc1 (stereo not drawn) | 0.0033
13 | CC(C(=O)O)c1ccc(-c2ccccc2)c(F)c1 (stereo not drawn) | 0.0374
14 | CC[C@H]1OC(=O)[C@H](C)[C@@H](O[C@H]2C[C@@](C)(OC)[C@@H](O)[C@H](C)O2)[C@H](C)[C@@H](O[C@@H]2O[C@H](C)C[C@H](N(C)C)[C@H]2O)[C@](C)(OC)C[C@@H](C)C(=O)[C@H](C)[C@@H](O)[C@]1(C)O | 0.0264
15 | C[C@H]1COc2c(N3CCN(C)CC3)c(F)cc3c(=O)c(C(=O)O)cn1c23 | 0.0152
16 | CC(C)NCC(O)COc1ccc(CC(N)=O)cc1 (stereo not drawn) | 0.000846
17 | Cc1cccc(C)c1NC(=O)C1CCCCN1C (stereo not drawn) | 0.0319
18 | CCCCC(=O)N(Cc1ccc(-c2ccccc2-c2nn[nH]n2)cc1)[C@H](C(=O)O)C(C)C | -0.0013
19 | Nc1ncnc2c1ncn2[C@@H]1O[C@H](CO)[C@@H](O)[C@@H]1O | 0.0507

Each compound was assayed on F380Y/beta2Delta in the same assay as above. Conditions: at 30 µM.

Row | SMILES | log fold change Tl+ flux
20 | CNCCC(Oc1ccc(C(F)(F)F)cc1)c1ccccc1 (stereo not drawn) | 0.189 (active)
21 | COc1ccc(/C=C/C(=O)Nc2ccccc2C(=O)O)cc1OC | -0.0218
22 | COC(=O)[C@H](c1ccccc1Cl)N1CCc2sccc2C1 | -0.0129
23 | CC(C)NCC(O)COc1cccc2ccccc12 (stereo not drawn) | 0.058
24 | O=[N+]([O-])c1cccc2cn[nH]c12 | -0.000818
25 | CS(=O)(=O)c1ccc(C2=C(c3ccccc3)C(=O)OC2)cc1 | 0.00326
26 | Cc1occc(=O)c1O | 0.00122
27 | CN(C)c1nc(N(C)C)nc(N(C)C)n1 | 0.00703
28 | COc1ccc(-c2cc(=O)c3c(OC)c(OC)c(OC)c(OC)c3o2)cc1OC | 0.0292
29 | C[N+]1(C)CCCC(OC(=O)C(O)(c2ccccc2)c2ccccc2)C1 (stereo not drawn) | -0.0376
30 | CC1=C(/C=C/C(C)=C/C=C/C(C)=C\C(=O)O)C(C)(C)CCC1 | 0.000191
31 | CCc1ccc(CCOc2ccc(CC3SC(=O)NC3=O)cc2)nc1 (stereo not drawn) | 0.0296
32 | CC(C(=O)O)c1ccc(-c2ccccc2)c(F)c1 (stereo not drawn) | -0.00435
33 | CC[C@H]1OC(=O)[C@H](C)[C@@H](O[C@H]2C[C@@](C)(OC)[C@@H](O)[C@H](C)O2)[C@H](C)[C@@H](O[C@@H]2O[C@H](C)C[C@H](N(C)C)[C@H]2O)[C@](C)(OC)C[C@@H](C)C(=O)[C@H](C)[C@@H](O)[C@]1(C)O | -0.0353
34 | C[C@H]1COc2c(N3CCN(C)CC3)c(F)cc3c(=O)c(C(=O)O)cn1c23 | 0.0117
35 | CC(C)NCC(O)COc1ccc(CC(N)=O)cc1 (stereo not drawn) | 0.00577
36 | Cc1cccc(C)c1NC(=O)C1CCCCN1C (stereo not drawn) | 0.00729
37 | CCCCC(=O)N(Cc1ccc(-c2ccccc2-c2nn[nH]n2)cc1)[C@H](C(=O)O)C(C)C | 0.0113
38 | Nc1ncnc2c1ncn2[C@@H]1O[C@H](CO)[C@@H](O)[C@@H]1O | 0.00163
